# From PubChem BioAssay AID463173 (ICCB-Longwood Screening Facility, Harvard Medical School, 2010)
# Among all 52,000 compounds or so, about 4,300 (8.3%) were called active. What follows is part of a selection rich in actives, with near analogues and random picks from the rest. A number with no mark means an inactive call. No stated cut-off is given here; in the data, active means survival mostly below about 52% (no sharp cut-off); inactive means mostly above about 56%.
# System: DeltatarO mutant
# Assay: growth inhibition of S. aureus wild type versus tarO mutant, primary screen, teichoic acid synthesis inhibitors, RN4220, OD600 (AID 463173)
# Settings: OD600, 18 h, hits give low values, screened at 18.75 µg/mL (by protocol)
row,SMILES,survival
1,Cc1cccc(N2CCN(Cc3nnc(-c4cccc(Br)c4)o3)CC2)c1C,72%
2,Cc1oc(-c2ccccc2F)nc1CS(=O)(=O)CC(=O)N1CCN(c2ccc(Cl)cc2)CC1,43% (active)
3,Cc1c(NC(=O)c2nc3ccccc3nc2N2CCCCC2)cccc1[N+](=O)[O-],100%
4,Cc1ccc(-c2nn(CC(=O)NCc3ccccc3)c3c2cnc2ccc(F)cc23)cc1C,75%
5,COc1cccc(-c2ccc3c(N)c(C(=O)Nc4cc(C(F)(F)F)ccc4OC)sc3n2)c1,89%
6,CCOc1ccccc1NC(=O)C1=C(C)Nc2ncnn2C1c1sccc1C (stereo not drawn),92%
7,Cc1ccc(N2CCN(c3c(CN4CCCC4)c(=O)oc4ccccc34)CC2)c(C)c1,67%
8,CCc1ccc(CNC(=O)c2ccc(NC(=O)N3CC(C)Sc4ccccc43)cc2)cc1 (stereo not drawn),64%
9,CCOC(=O)c1c(NC(=O)c2cc3ccccc3c(=O)o2)sc2c1CCC(C(C)(C)C)C2 (stereo not drawn),53%
10,Cc1ccc(CNC(=O)Cc2c(C)c3c(cc(C)c4c(C)coc43)oc2=O)cc1,100%
11,Cc1ccc(N2CCN(C(=O)c3ccc(Nc4nc5ccccc5n5nnnc45)cc3)CC2)c(C)c1,82%
12,COc1ccc(N(CC(=O)Nc2cccc(C(C)=O)c2)S(=O)(=O)c2ccccc2)c(OC)c1,48% (active)
13,COc1c(C)cccc1C(=O)Nc1ccc(Cl)c(-c2nc3cc(C)ccc3o2)c1,6% (active)
14,COc1ccc(C)cc1N(C)C(=O)CCc1nc(-c2ccccc2F)no1,45%
15,Cc1c(-c2ccc(Br)cc2)c(=O)oc2ccc(OC(=O)N3CCOCC3)cc12,86%
16,CCOc1ccc(NC(=O)Cn2c(=O)n(Cc3nc(-c4ccccc4)no3)c(=O)c3cc4c(cc32)OCO4)cc1,89%
17,CCC(=O)Nc1nnc(C(C)(C)C)s1,51% (active)
18,CCOc1ccccc1CN1CCc2nc(N3CCN(c4ccccc4F)CC3)ncc2C1,-4% (active)
19,Cc1ccc(-n2ncc3c(N4CCCCCC4)ncnc32)cc1C,86%
20,COc1ccccc1C(=O)Oc1c(Sc2ccccc2)c(C)nn1C(C)(C)C,87%
21,Cc1cccc(NC(=O)Cn2c(=O)sc3ccccc32)c1,109%
22,CC(C)OC(=O)c1cccc(NC(=O)Cn2nnc3sc4c(c3c2=O)CCCC4)c1,75%
23,CCC(=O)Nc1ccc2nc(SCc3ccccc3)sc2c1,76%
24,Cc1ccc2oc(C(=O)Nc3ccc(S(=O)(=O)N4CCCC(C)C4)cc3)cc(=O)c2c1 (stereo not drawn),69%
25,CC(C)Cn1c(SCC(N)=O)nc2ccccc2c1=O,97%
26,COc1ccc(NS(=O)(=O)c2ccc3[nH]c4c(c3c2)CCCCC4)cc1,117%

row,SMILES,survival
1,CS(=O)(=O)c1ncc(Cl)c(C(=O)N2CCN(c3cccc(Cl)c3)CC2)n1,17% (active)
2,CCOc1ccc(CNC(=O)CCC(=O)N2Cc3ccccc3Oc3ncccc32)cc1,32% (active)
3,COC(=O)C(NC(=O)CCc1c(C)nc2c(-c3ccccc3)c(C)nn2c1C)C(C)C (stereo not drawn),109%
4,CCOC(=O)C1CCCN(C(=O)c2ccccc2NC(=O)c2nsc3ccccc23)C1 (stereo not drawn),130%
5,CN(C)c1ccc(CNC(=O)CCC(=O)N2Cc3ccccc3Oc3ncccc32)cc1,83%
6,CCc1cccc(C)c1NC(=O)C1CCN(S(=O)(=O)Cc2ccccc2)CC1,84%
7,Cc1cc2nn(-c3ccc(F)cc3)nc2cc1NC(=O)c1cc(Cl)ccc1Cl,141%
8,CCc1nc2ccccc2n1CCCCOc1ccccc1C,0% (active)
9,CCOC(=O)c1c(C)oc2c1cc(NS(=O)(=O)c1ccc(C)cc1)c1ccccc12,56%
10,COc1ccc(-c2cc(C(=O)Oc3ccc(Br)cc3)c3ccccc3n2)cc1,48%
11,CCOc1ccccc1CNC(=O)C1CCN(c2nc3ccccc3nc2C(F)(F)F)CC1,69%
12,Cc1ccc(CNC(=O)c2sc3nc4n(c(=O)c3c2C)CCCC4)cc1,80%
13,O=C1C(c2ccc(C(F)(F)F)cc2)=C(Nc2ccc(Cl)cc2)c2ccccc21,63%
14,CCOc1ccccc1NC(=O)C(=O)NCCc1sc(-c2cccc(F)c2)nc1C,90%
15,O=S(=O)(Nc1cccc(-c2ccc(N3CCCCCC3)nn2)c1)c1ccc(F)cc1,79%
16,Cc1c(-c2nsc(NC(=O)c3cccs3)n2)nnn1-c1ccc(Br)cc1,77%
17,Cc1cccc(N2C(=O)C(CC(=O)Nc3ccc(F)cc3)N(C3CCCC3)C2=O)c1 (stereo not drawn),130%
18,COc1ccc(OCC(=O)N2CCN(C(=O)c3cccc(OC)c3)CC2)cc1,72%
19,COc1ccc(C2(C(=O)O)CCCC2)cc1OC,107%
20,O=C(NCc1ccc(F)cc1)C1CCN(c2ncnc3c2nc2n3CCCCC2)CC1,86%
21,O=C(CSC1=NC2CCCCC2N1)N1CCOCC1 (stereo not drawn),83%
22,CCc1cccc(N2C(=O)CSC23C(=O)Nc2ccccc23)c1 (stereo not drawn),85%
23,Nc1nc(Nc2ccccc2F)sc1C(=O)c1ccc(Cl)cc1,2% (active)
24,Cc1ccc(Cn2c(=O)n(Cc3ccccc3)c(=O)c3oc4ccccc4c32)cc1,69%
25,Cc1ccc(Cl)cc1N1CCN(C(=O)C2CCN(S(=O)(=O)Cc3ccccc3)CC2)CC1,72%
26,Cc1ccc(CSc2cn(CC(=O)N3CCCCCC3)c3ccccc23)cc1,84%

row,SMILES,survival
1,Cn1cc(-c2nnc(-c3ccccc3)o2)c2ccccc21,94%
2,CCCCOc1ccc(C2C(C(=O)Nc3ccccc3OC)=C(C)Nc3nnnn32)cc1OC (stereo not drawn),85%
3,COC(=O)c1ccccc1NC(=O)Cn1c(CCC(=O)O)ccc1-c1cccs1,54%
4,CCOC(=O)N1CCc2c(sc3c2c(=O)n(CCc2ccccc2)c(=O)n3Cc2c(F)cccc2Cl)C1,85%
5,COc1cccc(-c2nc(SCC(=O)Nc3ccc4c(c3)OCO4)c(-c3ccccc3)[nH]2)c1,31% (active)
6,Cn1nnnc1SCCCNCc1cccc(OCc2ccc(Cl)cc2)c1,-3% (active)
7,O=C1c2cccc3cccc(c23)N1c1ccccc1,77%
8,COc1ccc(NC(=O)CCCn2c(=O)c3cccn3c3cccnc32)cc1Cl,87%
9,CCN(c1ccccc1)S(=O)(=O)c1nnc(NC(=O)c2cccs2)s1,28% (active)
10,COc1ccc(Br)cc1CNC(=O)c1cc(=O)[nH]c2ccc(S(=O)(=O)N3CCCCC3C)cc12 (stereo not drawn),82%
11,Fc1ccc([C@@H]2Nc3ccccc3[C@@H]3C=CC[C@@H]32)cc1,56%
12,COc1cccc(NS(=O)(=O)c2ccc3[nH]cc(C(=O)N4CCCCCC4)c(=O)c3c2)c1,124%
13,COc1ccc(N2CCN(C(=O)c3ccc(NC(=O)c4nsc5ccccc45)cc3)CC2)cc1,84%
14,Cc1cccc(N2CCN(S(=O)(=O)c3ccc4c(c3)CC(=O)N4C)CC2)c1C,129%
15,Cc1cccc(-c2nc(C)c(CCNC(=O)C(=O)Nc3ccc(C)c(C)c3)s2)c1,88%
16,CCOC(=O)c1ccc(NC(=O)Nc2cccc(OCc3cc(=O)n4ccc(C)cc4n3)c2)cc1,68%
17,CCCCN(CC)C(=O)c1ccc2c(c1)NC(=O)c1ccccc1S2,104%
18,O=C(CN1C(=O)C(c2ccc(F)cc2)=NC12CCCCCC2)Nc1ccccc1Cl,84%
19,CCOC(=O)c1cc2c(=O)n3ccccc3nc2n(Cc2ccco2)c1=NC(=O)c1cccc(F)c1,17% (active)
20,COc1ccccc1CC(NC(C)=O)C(=O)N1CCN(C(=O)c2cccs2)CC1 (stereo not drawn),97%
21,Cc1cccc(CSc2ncc(Cl)c(C(=O)Nc3sc4c(c3C(N)=O)CCCC4)n2)c1,112%
22,O=C(NCc1ccc(Cl)cc1)C1CCCN(C(=O)c2cnn(-c3ccc(F)cc3)c2-n2cccc2)C1 (stereo not drawn),73%
23,COc1ccccc1N1CCN(C(=O)CSc2nc3ccccc3nc2Cc2ccccc2)CC1,101%
24,O=c1cc(O)c2ccccc2[nH]1,75%
25,CCN(CC)CCNC(=O)c1cc(-c2ccc(Br)s2)nc2ccccc12,28% (active)
26,CCOC(=O)CSc1nnc2n(-c3ccccc3)c(=O)c3c4c(sc3n12)CC(C(C)(C)C)CC4 (stereo not drawn),46% (active)

row,SMILES,survival
1,Cc1ccc2oc(-c3cc(NC(=O)Cc4ccccc4)ccc3Cl)nc2c1,52% (active)
2,Cc1ccc(NC(=O)CCS(=O)(=O)c2ccc3nc(C)sc3c2)cc1,34% (active)
3,COc1ccc(NC(=O)Cn2nnc(C(=O)Nc3ccc(F)c(Cl)c3)c2N)cc1OC,37% (active)
4,CCOc1ccc(NC(=O)CSc2ncn[nH]2)cc1,67%
5,CCOc1ccc(N(C(=O)c2ccccc2F)S(=O)(=O)c2ccc3c(c2)n(C)c(=O)n3C)cc1,47%
6,Cc1ccc(NC(=O)CSc2nc(C)c(Cc3ccccc3)c(=O)[nH]2)cc1C,84%
7,CC(C)OCCCn1c(SCC(N)=O)nc2c(sc3ccccc32)c1=O,92%
8,Fc1ccccc1N1CCN(c2nnc(C(F)(F)F)c3nnn(Cc4ccccc4)c23)CC1,78%
9,CCOC(=O)c1c(C)c(C(=O)NCCc2ccc(OC)cc2)c(C)n1C,99%
10,CCSc1ncc(Cl)c(C(=O)N2CCN(c3ccccc3OC)CC2)n1,76%
11,COc1ccc(CCNC(=O)CCCn2c(=O)c3ccccc3n(Cc3cccc(Cl)c3)c2=O)cc1OC,72%
12,Cc1ccccc1CSCCNC(=O)CN(c1ccccc1)S(=O)(=O)N(C)C,52%
13,O=C(NC1CC(=O)N(c2cccc(F)c2)C1)c1ccc(S(=O)(=O)N2CCCCC2)cc1 (stereo not drawn),91%
14,O=C(NCc1cccc(Cl)c1)c1cccn1-c1nnc(N2CCCC2)s1,37% (active)
15,COc1ccc(NC(=O)c2ccc(NC(=O)CCS(=O)(=O)c3cccs3)cc2)cc1OC,50%
16,COCCNc1nc2c(S(=O)(=O)c3ccc(C)c(C)c3)nnn2c2ccc(Cl)cc12,89%
17,O=C(NCc1cccs1)c1nn(-c2ccccc2)nc1CO,84%
18,CC(C)(C)OC(=O)N1CCC(c2c(C(=O)NCCN3CCC(Cc4ccccc4)CC3)cnn2-c2ccccc2)CC1,80%
19,COc1ccc2ncc3c(-c4ccccc4)nn(-c4ccc(C)c(C)c4)c3c2c1,18% (active)
20,NC(=O)CSc1nnc(COc2cccc3ccccc23)o1,89%
21,COC(=O)c1ccc(NCC(=O)c2ccccc2)cc1,64% (active)
22,O=C(C1CCCCC1)N(Cc1nc2sc3c(c2c(=O)[nH]1)CCCC3)Cc1cccs1,66%
23,CCN(C(=O)c1cc2c(=O)oc3ccccc3c2s1)c1ccc(C)c(C)c1,15% (active)
24,CCC1Oc2ccccc2N(CC(=O)NCc2cc(OC)ccc2OC)C1=O (stereo not drawn),85%
25,CCOc1ccc(OCC)c(NC(=O)c2nnn(Cc3cc(Br)ccc3OC)c2N)c1,61%
